# Results as given in PubChem BioAssay (EPA / NIEHS).
# Inconclusive results are not listed. Active and inactive are the calls of the source. Rule for the calls, unless noted: active = hit-call score of the fitted dose curve at least 0.9, where 1 is the maximum; inactive = score below 0.9.
# Legend:
# [1] = ATG_PBREM_CIS: Attagene CIS-FACTORIAL HepG2 Assay for human Phenobarbital-responsive Enhancer Module (PBREM) (AID 2282955); conditions: HepG2 PBREM cis-reporter, Attagene multiplexed transcription; actives raise or lower the signal
# Procedure, shortened: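 After a 24 h incubation with test chemical, transfected HepG2 cells yield total RNA; reporter-specific RT-PCR products are fluorescently labelled, HpaI-digested and resolved by capillary electrophoresis against ROX size standards.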
# [2] = target: Paired box protein Pax-6 (Homo sapiens) (UniProt P26367); assay: ATG_Pax6_CIS: Attagene CIS-FACTORIAL HepG2 Assay for human Paired Box 6 (PAX6) (AID 2282956); conditions: HepG2 CIS-FACTORIAL PAX6 reporter transcription, RNA readout; actives raise or lower the signal
# Procedure, shortened: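 Transient MRTU transfection of HepG2 → compound exposure 24 h → TriZol RNA, oligo(dT) RT → PCR, 6-FAM primer extension, HpaI cut → capillary electrophoresis; activity fitted both directions against DMSO.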
# [3] = ATG_PXRE_CIS: Attagene CIS-FACTORIAL HepG2 Assay for human Pregnane X Receptor Element (PXRE) (AID 2282957); conditions: HepG2 Attagene CIS-FACTORIAL PXRE reporter, mRNA; actives raise or lower the signal
# Procedure, shortened: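 Multiplexed cis-reporter assay in transiently transfected human HepG2 cells; 24 h chemical exposure. Reporter transcripts quantified by RT-PCR with fluorescent labeling and capillary electrophoresis.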
# [4] = ATG_PPRE_CIS: Attagene CIS-FACTORIAL HepG2 Assay for human Peroxisome Proliferator-activated Response Element (PPRE) (AID 2282958); conditions: HepG2 PPRE cis-element reporter, Attagene transcription factor profiling; actives raise or lower the signal
# Procedure, shortened: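 Multiplexed reporter transcription units under cis-regulatory promoters were transfected into HepG2 cells to capture endogenous factor activity. A 24 h incubation preceded RNA isolation and fluorescent RT-PCR fragment analysis.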
# [5] = ATG_RORE_CIS: Attagene CIS-FACTORIAL HepG2 Assay for human RAR-related Orphan Receptor Element (RORE) (AID 2282959); conditions: HepG2 Attagene cis-factorial RORE reporter, mRNA; actives raise or lower the signal
# Procedure, shortened: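 Fluorescence intensity of reporter-specific cDNA fragments, separated by capillary electrophoresis, gives the signal. Source: HepG2 liver cells transiently transfected with cis-element reporters and exposed 24 h; DMSO-normalized bidirectional fit.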
# [6] = target: Transcription factor Sp1 (Homo sapiens) (UniProt P08047); assay: ATG_Sp1_CIS: Attagene CIS-FACTORIAL HepG2 Assay for human Specificity Protein 1 (Sp1) (AID 2282961); conditions: HepG2 Sp1 cis-reporter transcription, actives raise or lower the signal
# Procedure, shortened: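 Sp1-driven reporter mRNA, read as capillary electrophoresis fluorescence after RT-PCR, in transiently transfected HepG2 cells dosed for 24 h; signal change in either direction relative to DMSO.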
# [7] = ATG_SREBP_CIS: Attagene CIS-FACTORIAL HepG2 Assay for human Sterol Regulatory Element Binding (SREBP) (AID 2282962); conditions: HepG2 Attagene cis-factorial SREBP reporter, mRNA; actives raise or lower the signal
# Procedure, shortened: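 Transfected HepG2 (cis-regulated reporter library, endogenous TFs) → compound 24 h → total RNA → oligo(dT) RT → reporter-specific PCR → FAM primer extension, HpaI cut → CE fluorescence. Fit bidirectional vs DMSO.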
# [8] = target: Signal transducer and activator of transcription 3 (Homo sapiens) (UniProt P40763); assay: ATG_STAT3_CIS: Attagene CIS-FACTORIAL HepG2 Assay for human Signal Transducer and Activator of Transcription 3 (STAT3) (AID 2282963); conditions: HepG2, Attagene cis-factorial STAT3 reporter transcription; actives raise or lower the signal
# Procedure, shortened: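 Values derive from bidirectional fits relative to DMSO of reporter mRNA levels, measured by RT-PCR with capillary electrophoresis, in HepG2 cells carrying transiently transfected cis-regulated reporter units and exposed 24 h.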
# [9] = ATG_TA_CIS: Attagene CIS-FACTORIAL HepG2 Assay for human TA Basal Promoter (AID 2282964); conditions: HepG2 Attagene CIS-factorial TA basal promoter reporter; actives raise or lower the signal
# Procedure, shortened: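 HepG2 cells transiently transfected with multiple reporter units under cis promoter elements, reporting endogenous transcription factor activity; this endpoint tracks the TA basal promoter as background control. Reporter mRNA after 24 h dosing measured by RT-PCR/capillary electrophoresis; bidirectional fits versus DMSO.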
# [10] = ATG_TCF_b_cat_CIS: Attagene CIS-FACTORIAL HepG2 Assay for human T-Cell-Factor with beta-catenin (TCF/b-cat) (AID 2282965); conditions: HepG2 TCF/beta-catenin cis-reporter transcription, actives raise or lower the signal
# Procedure, shortened: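 HepG2, transient MRTU transfection, cis-element-driven reporters (endogenous TFs). 24 h compound exposure. Readout: reporter mRNA by RT-PCR + 6-FAM primer extension, HpaI digest, capillary electrophoresis. Gain/loss fit vs DMSO baseline.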
# [11] = ATG_TAL_CIS: Attagene CIS-FACTORIAL HepG2 Assay for human TAL Basal Promoter (AID 2282966); conditions: HepG2 Attagene cis-factorial TAL promoter reporter; actives raise or lower the signal;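 note: background control endpoint measuring basal TAL promoter reporter mRNA not a specific factor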
# Procedure, shortened: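 Steps: transfect HepG2 with multiple reporter transcription units; dose 24 h; isolate RNA, reverse-transcribe, PCR-amplify, label with 6-FAM, digest with HpaI; resolve by capillary electrophoresis. Bidirectional fitting against DMSO baseline.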
# [12] = ATG_TGFb_CIS: Attagene CIS-FACTORIAL HepG2 Assay for human Transforming Growth Factor (TGF) (AID 2282967); conditions: HepG2 Attagene CIS TGFb reporter, mRNA transcription; actives raise or lower the signal
# Procedure, shortened: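 HepG2 cells transiently transfected with cis-promoter-driven multiple reporter units measure endogenous TF activity; reporter mRNA quantified at 24 h by RT-PCR, FAM labeling, HpaI digestion and capillary electrophoresis. Bidirectional fit vs DMSO.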
# [13] = ATG_VDRE_CIS: Attagene CIS-FACTORIAL HepG2 Assay for human Vitamin D Receptor Element (VDRE) (AID 2282968); conditions: HepG2 VDRE cis-reporter transcription, actives raise or lower the signal
# Procedure, shortened: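 Cell-based multiplexed reporter format in human liver HepG2 cells, 24 h post-dose. Fluorescence from capillary electrophoresis of reporter cDNA gives the signal, with DMSO as negative control and baseline.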
# [14] = target: Nuclear receptor subfamily 1 group I member 3 (Homo sapiens) (UniProt Q14994); assay: ATG_CAR_TRANS: Attagene TRANS-FACTORIAL HepG2 Assay for human Constitutive Androstane Receptor (CAR) (AID 2282969; active = hit-call score of the fitted dose curve at least 0.9, where 1 is the maximum;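 note: activators raise reporter mRNA above DMSO so AC50 marks induction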); conditions: HepG2 Attagene TRANS-FACTORIAL CAR reporter
# Procedure, shortened: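 HepG2 cells transiently transfected with GAL4-UAS reporter units; TRANS format reads activity of exogenous chimeric NR-Gal4 protein. After 24 h dosing, reporter mRNA quantified by RT-PCR, 6-FAM labelling and capillary electrophoresis; gain of signal fitted against DMSO.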
# [15] = target: Estrogen receptor (Homo sapiens) (UniProt P03372); assay: ATG_ERa_TRANS: Attagene TRANS-FACTORIAL HepG2 Assay for human Estrogen Receptor alpha (ERa) (AID 2282970; active = hit-call score of the fitted dose curve at least 0.9, where 1 is the maximum); conditions: HepG2 Attagene TRANS ERa GAL4 reporter, mRNA
# Procedure, shortened: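 Multiplexed cell-based reporter format in HepG2: chimeric ERa-Gal4 protein drives GAL4-UAS reporter transcription. Fluorescent reporter mRNA quantified by capillary electrophoresis 24 hours after dosing; endpoint fitted as signal gain against DMSO.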
# [16] = target: X-box-binding protein 1 (Homo sapiens) (UniProt P17861); assay: ATG_Xbp1_CIS: Attagene CIS-FACTORIAL HepG2 Assay for human X-box Binding Protein 1 (XBP1) (AID 2282972); conditions: HepG2 XBP1 cis-element reporter, Attagene multiplex; actives raise or lower the signal
# Procedure, shortened: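 HepG2, transient MRTU transfection (cis-promoter driven), 24 h compound exposure. Total RNA → oligo(dT) RT → PCR → 6-FAM labeling → HpaI cut → CE. Bidirectional fit vs DMSO.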
# [17] = ATG_M_19_TRANS: Attagene TRANS-FACTORIAL HepG2 Assay for M19 Transcription Factor (Internal Marker) (AID 2282974; active = hit-call score of the fitted dose curve at least 0.9, where 1 is the maximum); conditions: HepG2 Attagene TRANS-FACTORIAL M19 internal marker reporter
# Procedure, shortened: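 Measured here: internal-marker reporter transcript from HepG2 cells transfected with MRTUs, harvested at 24 h. cDNA PCR products were 6-FAM labelled by primer extension, cut with HpaI for 2 h at 37 C, and resolved by CE.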
# [18] = ATG_Sox_CIS: Attagene CIS-FACTORIAL HepG2 Assay for human SRY-box transcription factor (SOX) (AID 2282960); conditions: HepG2 Attagene cis-factorial SOX reporter, mRNA; actives raise or lower the signal
# Procedure, shortened: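 After 24 h of chemical treatment, transfected HepG2 reporter cells are lysed for total RNA. Transcript levels come from RT-PCR with labelled primer extension and capillary electrophoresis, analysed bidirectionally versus DMSO.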
# [19] = ATG_GAL4_TRANS: Attagene TRANS-FACTORIAL HepG2 Assay for GAL4 (Internal Marker) (AID 2282976; active = hit-call score of the fitted dose curve at least 0.9, where 1 is the maximum); conditions: HepG2 Attagene TRANS GAL4 internal marker reporter
# Procedure, shortened: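 Liver HepG2 line bearing multiplexed GAL4-UAS reporter constructs; 24 h chemical treatment. Transcripts were quantified as fluorescent fragments on capillary electrophoresis after RT-PCR and HpaI cut, with activity fitted upward from DMSO.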
# [20] = target: Steroid hormone receptor ERR1 (Homo sapiens) (UniProt P11474); assay: ATG_ERRa_TRANS: Attagene TRANS-FACTORIAL HepG2 Assay for human Estrogen-Related Receptor alpha (ERRa) (AID 2282971; active = hit-call score of the fitted dose curve at least 0.9, where 1 is the maximum); conditions: HepG2 Attagene TRANS reporter, ERRa transactivation
# Procedure, shortened: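 Signal gain relative to DMSO for an ERRa-Gal4 chimeric receptor, read as reporter mRNA by RT-PCR/capillary electrophoresis. Human HepG2 liver cells, transient multiplex reporter transfection, 24 h chemical exposure.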
# Chain of Paired box protein Pax-6 (Homo sapiens) (P26367 whole entry, looked up): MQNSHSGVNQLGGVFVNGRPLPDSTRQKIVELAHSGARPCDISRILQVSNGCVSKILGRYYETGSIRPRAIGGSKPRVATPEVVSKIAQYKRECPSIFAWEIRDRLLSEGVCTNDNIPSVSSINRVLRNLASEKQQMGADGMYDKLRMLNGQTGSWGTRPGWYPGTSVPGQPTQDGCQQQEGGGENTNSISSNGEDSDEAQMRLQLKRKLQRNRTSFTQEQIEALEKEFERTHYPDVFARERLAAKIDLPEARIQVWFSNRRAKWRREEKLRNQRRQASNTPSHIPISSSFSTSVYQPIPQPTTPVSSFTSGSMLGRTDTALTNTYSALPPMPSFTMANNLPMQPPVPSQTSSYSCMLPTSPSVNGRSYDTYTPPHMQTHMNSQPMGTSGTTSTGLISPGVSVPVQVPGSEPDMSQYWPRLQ
# Chain of X-box-binding protein 1 (Homo sapiens) (P17861 whole entry, looked up): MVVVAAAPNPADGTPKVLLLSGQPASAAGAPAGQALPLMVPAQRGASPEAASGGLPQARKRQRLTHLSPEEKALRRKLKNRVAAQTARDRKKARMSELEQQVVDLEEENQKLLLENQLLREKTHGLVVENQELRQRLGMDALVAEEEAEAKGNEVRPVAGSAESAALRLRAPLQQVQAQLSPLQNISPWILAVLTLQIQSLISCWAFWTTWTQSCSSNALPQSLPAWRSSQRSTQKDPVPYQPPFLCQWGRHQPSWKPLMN
# Chain of Signal transducer and activator of transcription 3 (Homo sapiens) (P40763 whole entry, looked up): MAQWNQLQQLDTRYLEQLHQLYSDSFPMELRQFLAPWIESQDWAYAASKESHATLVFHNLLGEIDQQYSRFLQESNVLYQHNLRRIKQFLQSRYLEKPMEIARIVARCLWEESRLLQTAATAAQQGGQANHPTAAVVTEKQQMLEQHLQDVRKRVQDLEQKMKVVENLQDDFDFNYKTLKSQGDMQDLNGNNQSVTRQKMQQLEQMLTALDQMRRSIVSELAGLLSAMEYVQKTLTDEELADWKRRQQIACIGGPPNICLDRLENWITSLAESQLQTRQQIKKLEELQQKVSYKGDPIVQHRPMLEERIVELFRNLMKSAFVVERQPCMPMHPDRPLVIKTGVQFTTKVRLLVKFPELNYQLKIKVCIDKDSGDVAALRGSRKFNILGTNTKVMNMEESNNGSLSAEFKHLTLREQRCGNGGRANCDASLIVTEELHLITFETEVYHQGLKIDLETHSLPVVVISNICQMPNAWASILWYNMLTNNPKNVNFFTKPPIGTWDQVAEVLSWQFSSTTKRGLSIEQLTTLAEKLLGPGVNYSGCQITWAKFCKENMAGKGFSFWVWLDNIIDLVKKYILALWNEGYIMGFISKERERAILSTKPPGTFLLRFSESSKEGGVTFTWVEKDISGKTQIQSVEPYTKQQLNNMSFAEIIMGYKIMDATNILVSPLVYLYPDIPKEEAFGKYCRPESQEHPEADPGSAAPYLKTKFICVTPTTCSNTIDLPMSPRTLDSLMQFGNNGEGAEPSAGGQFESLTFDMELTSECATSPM
# Chain of Estrogen receptor (Homo sapiens) (P03372 whole entry, looked up, the tested form may be a part): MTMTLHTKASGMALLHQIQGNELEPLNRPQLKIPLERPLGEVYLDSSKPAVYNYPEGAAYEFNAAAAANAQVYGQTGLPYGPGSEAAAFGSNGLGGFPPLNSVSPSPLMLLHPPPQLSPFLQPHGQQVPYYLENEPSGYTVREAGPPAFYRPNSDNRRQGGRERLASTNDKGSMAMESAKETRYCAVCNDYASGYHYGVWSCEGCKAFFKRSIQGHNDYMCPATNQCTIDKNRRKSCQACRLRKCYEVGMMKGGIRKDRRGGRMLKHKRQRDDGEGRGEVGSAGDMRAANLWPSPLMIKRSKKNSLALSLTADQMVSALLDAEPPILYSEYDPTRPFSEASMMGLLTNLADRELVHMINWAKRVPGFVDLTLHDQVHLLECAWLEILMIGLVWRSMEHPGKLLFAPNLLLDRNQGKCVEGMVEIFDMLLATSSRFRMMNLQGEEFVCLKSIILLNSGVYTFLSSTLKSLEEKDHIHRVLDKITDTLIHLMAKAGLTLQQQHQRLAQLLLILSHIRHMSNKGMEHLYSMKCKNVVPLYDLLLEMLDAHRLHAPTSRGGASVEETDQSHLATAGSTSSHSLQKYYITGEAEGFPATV
# Chain of Nuclear receptor subfamily 1 group I member 3 (Homo sapiens) (Q14994 whole entry, looked up, the tested form may be a part): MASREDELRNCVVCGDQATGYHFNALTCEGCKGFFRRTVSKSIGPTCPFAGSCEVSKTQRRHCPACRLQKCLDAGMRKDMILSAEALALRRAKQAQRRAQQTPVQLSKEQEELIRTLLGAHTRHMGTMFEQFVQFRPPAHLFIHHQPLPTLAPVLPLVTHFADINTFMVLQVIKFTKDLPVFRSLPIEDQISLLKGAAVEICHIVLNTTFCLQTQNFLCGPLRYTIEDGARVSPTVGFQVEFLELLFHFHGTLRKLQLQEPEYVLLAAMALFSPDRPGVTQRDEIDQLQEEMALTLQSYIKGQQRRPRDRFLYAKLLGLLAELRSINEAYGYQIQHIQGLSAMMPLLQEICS
# Chain of Transcription factor Sp1 (Homo sapiens) (P08047 whole entry, looked up): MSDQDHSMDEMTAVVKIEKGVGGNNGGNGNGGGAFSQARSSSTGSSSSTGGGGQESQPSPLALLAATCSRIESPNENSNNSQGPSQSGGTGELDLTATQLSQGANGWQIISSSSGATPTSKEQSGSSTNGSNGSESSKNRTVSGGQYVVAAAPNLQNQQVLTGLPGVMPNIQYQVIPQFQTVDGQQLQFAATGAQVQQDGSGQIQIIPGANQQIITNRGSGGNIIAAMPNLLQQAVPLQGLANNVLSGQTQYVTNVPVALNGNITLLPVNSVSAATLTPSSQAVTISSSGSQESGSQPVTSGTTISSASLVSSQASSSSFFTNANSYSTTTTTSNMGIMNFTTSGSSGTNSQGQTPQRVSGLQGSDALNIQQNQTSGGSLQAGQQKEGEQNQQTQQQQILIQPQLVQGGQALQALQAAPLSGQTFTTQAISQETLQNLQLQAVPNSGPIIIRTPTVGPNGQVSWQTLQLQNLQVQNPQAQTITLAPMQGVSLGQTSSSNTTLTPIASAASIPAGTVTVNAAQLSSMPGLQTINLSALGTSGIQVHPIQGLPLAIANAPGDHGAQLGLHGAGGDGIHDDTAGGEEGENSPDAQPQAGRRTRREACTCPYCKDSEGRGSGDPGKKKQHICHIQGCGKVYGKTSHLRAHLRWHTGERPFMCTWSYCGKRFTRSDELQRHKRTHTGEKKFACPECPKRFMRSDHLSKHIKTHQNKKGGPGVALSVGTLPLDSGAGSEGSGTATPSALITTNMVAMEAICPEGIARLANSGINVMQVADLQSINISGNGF
# Chain of Steroid hormone receptor ERR1 (Homo sapiens) (P11474 whole entry, looked up, the tested form may be a part): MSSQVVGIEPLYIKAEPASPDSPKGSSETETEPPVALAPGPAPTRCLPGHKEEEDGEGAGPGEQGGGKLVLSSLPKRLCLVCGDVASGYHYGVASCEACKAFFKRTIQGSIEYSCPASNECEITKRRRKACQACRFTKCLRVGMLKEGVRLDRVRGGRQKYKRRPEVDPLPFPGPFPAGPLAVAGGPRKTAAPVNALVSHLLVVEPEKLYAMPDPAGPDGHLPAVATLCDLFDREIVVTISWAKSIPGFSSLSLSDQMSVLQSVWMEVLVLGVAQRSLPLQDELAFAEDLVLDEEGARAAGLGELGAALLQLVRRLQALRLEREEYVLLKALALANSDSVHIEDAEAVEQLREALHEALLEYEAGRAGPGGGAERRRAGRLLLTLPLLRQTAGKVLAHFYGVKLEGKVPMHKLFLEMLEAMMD
smiles,measurement,setting,value
O=S(=O)(O)c1ccc(N=Nc2c(O)ccc3ccccc23)cc1,outcome,[1],inactive
same,outcome,[2],inactive
same,AC50,[3],31.6 µM (active)
same,outcome,[4],inactive
same,outcome,[5],inactive
same,outcome,[6],inactive
same,outcome,[7],inactive
same,outcome,[8],inactive
same,outcome,[9],inactive
same,outcome,[10],inactive
same,outcome,[11],inactive
same,outcome,[12],inactive
same,outcome,[13],inactive
same,outcome,[14],inactive
same,outcome,[15],inactive
same,outcome,[16],inactive
same,outcome,[17],inactive
CO[Si](C)(C)OC,outcome,[1],inactive
same,outcome,[2],inactive
same,AC50,[3],184 µM (active)
same,outcome,[4],inactive
same,outcome,[18],inactive
same,outcome,[6],inactive
same,outcome,[7],inactive
same,outcome,[9],inactive
same,outcome,[10],inactive
same,outcome,[11],inactive
same,outcome,[12],inactive
same,outcome,[15],inactive
same,outcome,[16],inactive
same,outcome,[19],inactive
CCCCNS(=O)(=O)c1ccc(C)cc1,outcome,[1],inactive
same,outcome,[2],inactive
same,AC50,[3],27.5 µM (active)
same,outcome,[4],inactive
same,outcome,[5],inactive
same,outcome,[18],inactive
same,outcome,[6],inactive
same,outcome,[7],inactive
same,outcome,[9],inactive
same,outcome,[11],inactive
same,outcome,[15],inactive
same,outcome,[16],inactive
same,outcome,[17],inactive
CCCCCC1=CCCC1=O,outcome,[1],inactive
same,outcome,[2],inactive
same,AC50,[3],27.4 µM (active)
same,outcome,[4],inactive
same,outcome,[6],inactive
same,outcome,[7],inactive
same,outcome,[9],inactive
same,outcome,[11],inactive
same,outcome,[12],inactive
same,outcome,[15],inactive
same,outcome,[16],inactive
COC(OC)(C(=O)c1ccccc1)c1ccccc1,AC50,[1],3.88 µM (active)
same,AC50,[2],66 µM (active)
same,AC50,[3],2.19 µM (active)
same,outcome,[4],inactive
same,outcome,[6],inactive
same,outcome,[7],inactive
same,outcome,[8],inactive
same,outcome,[9],inactive
same,outcome,[10],inactive
same,outcome,[11],inactive
same,AC50,[13],5.89 µM (active)
same,outcome,[14],inactive
same,AC50,[15],0.817 µM (active)
same,outcome,[20],inactive
same,outcome,[16],inactive
same,outcome,[19],inactive
C=CC(=O)O[C@H]1C[C@@H]2CC[C@@]1(C)C2(C)C,outcome,[1],inactive
same,outcome,[2],inactive
same,AC50,[3],1.52 µM (active)
same,AC50,[4],29.7 µM (active)
same,outcome,[18],inactive
same,AC50,[6],160 µM (active)
same,outcome,[7],inactive
same,outcome,[8],inactive
same,AC50,[9],141 µM (active)
same,outcome,[10],inactive
same,outcome,[11],inactive
same,outcome,[12],inactive
same,outcome,[13],inactive
same,AC50,[14],162 µM (active)
same,AC50,[15],100 µM (active)
same,outcome,[16],inactive
C=CC(=O)OCCCCCCOC(=O)C=C,outcome,[1],inactive
same,AC50,[2],75.7 µM (active)
same,outcome,[3],inactive
same,outcome,[4],inactive
same,outcome,[6],inactive
same,AC50,[7],100 µM (active)
same,outcome,[10],inactive
same,outcome,[11],inactive
same,outcome,[12],inactive
same,AC50,[13],25.6 µM (active)
same,outcome,[15],inactive
same,outcome,[20],inactive
same,AC50,[16],26.6 µM (active)
same,outcome,[17],inactive
CCCCCCCCCC[N+](C)(CCCCCCCCCC)CCC[Si](OC)(OC)OC,AC50,[1],19.3 µM (active)
same,outcome,[2],inactive
same,AC50,[3],3.94 µM (active)
same,AC50,[4],19.9 µM (active)
same,AC50,[5],18.2 µM (active)
same,AC50,[6],21.1 µM (active)
same,AC50,[7],17 µM (active)
same,AC50,[8],18.1 µM (active)
same,outcome,[9],inactive
same,outcome,[10],inactive
same,outcome,[11],inactive
same,outcome,[12],inactive
same,outcome,[13],inactive
same,outcome,[14],inactive
same,AC50,[16],18 µM (active)
same,outcome,[17],inactive
CC1=C(O)C(=O)C(C)O1 (configuration not stated),outcome,[1],inactive
same,outcome,[2],inactive
same,outcome,[3],inactive
same,outcome,[5],inactive
same,outcome,[18],inactive
same,outcome,[6],inactive
same,outcome,[7],inactive
same,outcome,[8],inactive
same,outcome,[9],inactive
same,outcome,[10],inactive
same,outcome,[11],inactive
same,outcome,[12],inactive
same,outcome,[15],inactive
same,outcome,[16],inactive
same,outcome,[19],inactive
